# Test results published in PubChem BioAssay (EPA / NIEHS).
# Inconclusive results are not listed. Activity calls are given as the source filed them. The calls were made as follows: active = hit-call score of the fitted dose curve at least 0.9, where 1 is the maximum; inconclusive = response in the unintended direction; inactive = score below 0.9.
# Assays:
# [1] = biological target: human Acetylcholinesterase (AChE), ACHE (gene 43) (UniProt P22303); experiment: NVS_ENZ_hAChE: NovaScreen (NVS) Enzymatic Assay for human Acetylcholinesterase (AChE) (AID 2283129)
# Sequence of human Acetylcholinesterase (AChE), ACHE (gene 43) (P22303 whole entry, looked up): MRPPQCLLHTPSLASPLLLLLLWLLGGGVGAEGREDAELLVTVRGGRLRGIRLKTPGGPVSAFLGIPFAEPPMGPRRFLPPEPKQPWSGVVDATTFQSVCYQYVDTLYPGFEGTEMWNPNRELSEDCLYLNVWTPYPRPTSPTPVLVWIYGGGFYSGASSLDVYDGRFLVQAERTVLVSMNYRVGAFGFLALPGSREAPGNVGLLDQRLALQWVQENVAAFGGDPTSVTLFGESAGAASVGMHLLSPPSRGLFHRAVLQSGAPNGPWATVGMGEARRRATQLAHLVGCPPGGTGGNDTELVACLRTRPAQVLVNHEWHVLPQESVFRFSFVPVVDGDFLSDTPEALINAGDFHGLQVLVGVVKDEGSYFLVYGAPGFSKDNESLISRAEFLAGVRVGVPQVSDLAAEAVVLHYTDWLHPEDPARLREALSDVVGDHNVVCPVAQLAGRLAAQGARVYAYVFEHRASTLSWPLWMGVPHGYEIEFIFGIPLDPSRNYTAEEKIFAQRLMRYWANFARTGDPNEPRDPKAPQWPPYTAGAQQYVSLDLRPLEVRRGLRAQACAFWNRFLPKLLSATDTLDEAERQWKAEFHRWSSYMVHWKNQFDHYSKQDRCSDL
# Outline: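 Actives from a duplicate single-point screen (25 uM) were followed up in concentration series. Enzyme activity read by absorbance (colorimetric) 0.33 hour after dosing, cell-free, normalized to DMSO, with loss of signal scored.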
# [2] = biological target: human AMP-activated Protein Kinase, alpha 1 (AMPKa1), PRKAA1 (gene 5562) (UniProt Q13131); experiment: NVS_ENZ_hAMPKa1: NovaScreen (NVS) Enzymatic Assay for human AMP-activated Protein Kinase, alpha 1 (AMPKa1) (AID 2283130)
# Sequence of human AMP-activated Protein Kinase, alpha 1 (AMPKa1), PRKAA1 (gene 5562) (Q13131 whole entry, looked up): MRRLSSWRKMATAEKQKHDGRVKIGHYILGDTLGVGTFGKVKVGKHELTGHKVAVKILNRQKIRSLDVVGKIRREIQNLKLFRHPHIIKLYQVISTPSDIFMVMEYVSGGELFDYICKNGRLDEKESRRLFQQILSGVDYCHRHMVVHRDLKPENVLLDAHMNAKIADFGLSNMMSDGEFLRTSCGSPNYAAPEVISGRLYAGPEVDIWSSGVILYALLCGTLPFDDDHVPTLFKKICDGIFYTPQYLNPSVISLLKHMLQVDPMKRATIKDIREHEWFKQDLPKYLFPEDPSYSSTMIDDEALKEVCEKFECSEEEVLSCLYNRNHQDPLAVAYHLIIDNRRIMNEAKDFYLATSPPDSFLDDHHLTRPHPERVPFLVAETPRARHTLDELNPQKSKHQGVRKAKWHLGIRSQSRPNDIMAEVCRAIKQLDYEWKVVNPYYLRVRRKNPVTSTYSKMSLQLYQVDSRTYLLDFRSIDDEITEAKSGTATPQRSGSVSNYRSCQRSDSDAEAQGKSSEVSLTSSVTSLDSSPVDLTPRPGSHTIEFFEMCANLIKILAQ
# Outline: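 Compounds were screened in duplicate at 25 uM, and those reaching ~30% inhibition were titrated up to 50 uM. The enzyme was recombinant human AMPKα1, and kinase turnover was read by fluorescence/mobility shift 1 h post-dosing as loss of signal versus DMSO.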
# [3] = biological target: rat Monoamine Oxidase, MAO-B, Central (MAOBC), Maob (gene 25750) (UniProt P19643); experiment: NVS_ENZ_rMAOBC: NovaScreen (NVS) Enzymatic Assay for rat Monoamine Oxidase, MAO-B, Central (MAOBC) (AID 2283238)
# Sequence of rat Monoamine Oxidase, MAO-B, Central (MAOBC), Maob (gene 25750) (P19643 whole entry, looked up): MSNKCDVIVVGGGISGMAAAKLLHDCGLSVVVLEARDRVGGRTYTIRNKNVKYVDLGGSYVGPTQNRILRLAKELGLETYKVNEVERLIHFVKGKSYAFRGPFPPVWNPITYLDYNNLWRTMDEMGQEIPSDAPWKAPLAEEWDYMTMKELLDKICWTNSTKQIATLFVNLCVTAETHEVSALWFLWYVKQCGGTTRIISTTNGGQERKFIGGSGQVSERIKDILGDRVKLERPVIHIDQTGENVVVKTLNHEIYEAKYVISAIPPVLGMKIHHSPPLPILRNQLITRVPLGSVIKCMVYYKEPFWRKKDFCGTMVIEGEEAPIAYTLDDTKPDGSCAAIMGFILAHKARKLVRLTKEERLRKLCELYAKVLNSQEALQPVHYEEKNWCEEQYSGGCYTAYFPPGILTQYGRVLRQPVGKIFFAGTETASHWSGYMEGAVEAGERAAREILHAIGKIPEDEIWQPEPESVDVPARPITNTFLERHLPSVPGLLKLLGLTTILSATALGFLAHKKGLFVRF
# Outline: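 Actives from a duplicate 25 uM screen went on to singleton concentration-response with a 50 uM maximum. Enzyme source was rat brain tissue MAO-B, assayed cell-free. Radiolabelled product was counted by scintillation 1.17 h post-dose, with signal loss relative to DMSO.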
# [4] = biological target: rat Monoamine Oxidase, MAO-B, Peripheral (MAOBP), Maob (gene 25750) (UniProt P19643); experiment: NVS_ENZ_rMAOBP: NovaScreen (NVS) Enzymatic Assay for rat Monoamine Oxidase, MAO-B, Peripheral (MAOBP) (AID 2283242)
# Sequence of rat Monoamine Oxidase, MAO-B, Peripheral (MAOBP), Maob (gene 25750) (P19643 whole entry, looked up): as above
# [5] = biological target: human Neonicotinoid receptor (NNR), CHRNA2 (gene 1135) (UniProt Q15822); experiment: NVS_LGIC_hNNR_NBungSens: NovaScreen (NVS) Ligand-Gated Ion Channel Assay for human Neonicotinoid receptor (NNR) (AID 2283313)
# Sequence of human Neonicotinoid receptor (NNR), CHRNA2 (gene 1135) (Q15822 whole entry, looked up): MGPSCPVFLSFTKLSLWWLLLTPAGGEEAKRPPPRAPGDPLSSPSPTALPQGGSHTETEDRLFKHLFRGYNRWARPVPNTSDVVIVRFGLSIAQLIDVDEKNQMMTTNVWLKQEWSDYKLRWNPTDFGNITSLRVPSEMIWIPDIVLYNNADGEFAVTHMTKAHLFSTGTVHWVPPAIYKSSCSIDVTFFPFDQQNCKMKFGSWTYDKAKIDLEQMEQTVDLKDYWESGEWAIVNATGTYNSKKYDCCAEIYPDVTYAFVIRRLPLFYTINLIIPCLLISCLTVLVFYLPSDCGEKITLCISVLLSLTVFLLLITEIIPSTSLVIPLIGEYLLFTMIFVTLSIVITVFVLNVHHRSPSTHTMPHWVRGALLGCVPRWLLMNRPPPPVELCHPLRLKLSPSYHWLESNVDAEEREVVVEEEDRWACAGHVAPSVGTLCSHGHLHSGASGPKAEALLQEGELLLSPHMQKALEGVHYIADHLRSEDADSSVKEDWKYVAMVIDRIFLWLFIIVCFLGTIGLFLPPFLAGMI
# Outline: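 Compounds first screened in duplicate at 25 uM, then actives re-tested in single-replicate dose series up to 50 uM. Binding measured as displacement of specific radioligand from neuroblastoma membrane receptors after 2 h, scintillation read on filters.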
# [6] = biological target: bovine Gamma-Aminobutyric Acid Type A Receptor BDZ, alpha 1 site (GABARa1), GABRA1 (gene 780973) (UniProt P08219); experiment: NVS_LGIC_bGABARa1: NovaScreen (NVS) Ligand-Gated Ion Channel Assay for bovine Gamma-Aminobutyric Acid Type A Receptor BDZ, alpha 1 site (GABARa1) (AID 2283321)
# Outline: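 Bovine cortex membrane preparation, benzodiazepine site on GABA-A alpha1; specific radioligand displacement read after 0.75 h by filtration and scintillation. Screen at 25 uM, then singleton titrations up to 50 uM; DMSO baseline.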
# [7] = biological target: rat CYP2C12, Cyp2c12 (gene 25011) (UniProt P11510); experiment: NVS_ADME_rCYP2C12: NovaScreen (NVS) CYP450-related Enzyme Activity (ADME) Assay for rat CYP2C12 (AID 2283119)
# Outline: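 Fluorescent-substrate turnover by recombinant rat CYP2C12, measured at 0.5 h, normalized to acetonitrile vehicle. Chemicals screened first at a single 10 uM concentration in duplicate, with concentration series for actives.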
# [8] = biological target: human Ephrin type-A Receptor 2 (EphA2), EPHA2 (gene 1969) (UniProt P29317); experiment: NVS_ENZ_hEphA2: NovaScreen (NVS) Enzymatic Assay for human Ephrin type-A Receptor 2 (EphA2) (AID 2283155)
# Sequence of human Ephrin type-A Receptor 2 (EphA2), EPHA2 (gene 1969) (P29317 whole entry, looked up): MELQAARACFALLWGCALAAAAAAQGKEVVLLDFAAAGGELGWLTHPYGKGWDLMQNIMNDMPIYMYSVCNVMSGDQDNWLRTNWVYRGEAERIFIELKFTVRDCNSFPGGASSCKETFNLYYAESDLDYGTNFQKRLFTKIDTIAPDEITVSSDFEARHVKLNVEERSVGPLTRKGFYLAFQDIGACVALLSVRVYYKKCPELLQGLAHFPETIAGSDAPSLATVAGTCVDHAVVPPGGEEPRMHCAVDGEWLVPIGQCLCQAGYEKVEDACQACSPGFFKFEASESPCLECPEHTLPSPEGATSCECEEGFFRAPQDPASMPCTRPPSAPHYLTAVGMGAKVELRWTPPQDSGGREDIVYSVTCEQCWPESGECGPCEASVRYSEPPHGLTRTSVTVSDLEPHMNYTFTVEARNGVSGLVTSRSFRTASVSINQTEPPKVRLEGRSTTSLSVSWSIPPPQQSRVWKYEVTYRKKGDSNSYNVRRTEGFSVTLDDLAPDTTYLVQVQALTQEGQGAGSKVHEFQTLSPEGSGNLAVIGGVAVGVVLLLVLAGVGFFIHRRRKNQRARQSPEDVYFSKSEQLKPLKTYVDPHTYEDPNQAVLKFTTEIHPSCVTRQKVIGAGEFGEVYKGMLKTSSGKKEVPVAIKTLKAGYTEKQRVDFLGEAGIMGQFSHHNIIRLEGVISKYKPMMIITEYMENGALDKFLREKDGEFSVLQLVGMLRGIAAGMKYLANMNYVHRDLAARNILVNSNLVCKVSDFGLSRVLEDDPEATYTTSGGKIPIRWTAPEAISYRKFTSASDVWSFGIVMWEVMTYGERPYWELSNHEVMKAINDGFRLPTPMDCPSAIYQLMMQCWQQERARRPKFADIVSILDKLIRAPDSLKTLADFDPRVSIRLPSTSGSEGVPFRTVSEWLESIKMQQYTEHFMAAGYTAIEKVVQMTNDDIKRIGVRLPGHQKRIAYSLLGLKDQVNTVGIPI
# Outline: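 Enzyme activity of recombinant EphA2 read by fluorescence after mobility-shift separation, 1 h after dosing. Chemicals first tested at 25 uM (duplicate); those passing threshold run as concentration series, top 50 uM, single replicate, relative to DMSO.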
# [9] = biological target: human Matrix Metalloproteinase-1 (MMP1), MMP1 (gene 4312) (UniProt P03956); experiment: NVS_ENZ_hMMP1: NovaScreen (NVS) Enzymatic Assay for human Matrix Metalloproteinase-1 (MMP1) (AID 2283181)
# Outline: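 Cell-free fluorescent substrate assay of human MMP1, read after 1 h. A single 25 uM duplicate screen was followed by concentration series to a maximum of 50 uM for actives meeting threshold; inhibition analysed against DMSO baseline.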
# [10] = biological target: rat Acetylcholinesterase (AChE), Ache (gene 83817) (UniProt P37136); experiment: NVS_ENZ_rAChE: NovaScreen (NVS) Enzymatic Assay for rat Acetylcholinesterase (AChE) (AID 2283233)
# Outline: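 Compounds first screened at 25 uM in duplicate, then those passing threshold tested in concentration series up to 50 uM, against AChE from rat brain membranes. Enzyme activity read by absorbance at 0.33 h; inhibition scored versus DMSO.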
# [11] = system: rat Monoamine Oxidase, MAO-A, Peripheral (MAOAP), gene 29253; experiment: NVS_ENZ_rMAOAP: NovaScreen (NVS) Enzymatic Assay for rat Monoamine Oxidase, MAO-A, Peripheral (MAOAP) (AID 2283237)
# Outline: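 Scintillation counting tracked MAO-A activity in a cell-free rat liver mitochondrial membrane prep, read 1.17 hours after compound addition. Single-point duplicate testing at 25 uM preceded concentration-response follow-up; activity was fitted relative to DMSO.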
# [12] = biological target: human CYP4F12, CYP4F12 (gene 66002) (UniProt Q9HCS2); experiment: NVS_ADME_hCYP4F12: NovaScreen (NVS) CYP450-related Enzyme Activity (ADME) Assay for human CYP4F12 (AID 2283111)
# Sequence of human CYP4F12, CYP4F12 (gene 66002) (Q9HCS2 whole entry, looked up): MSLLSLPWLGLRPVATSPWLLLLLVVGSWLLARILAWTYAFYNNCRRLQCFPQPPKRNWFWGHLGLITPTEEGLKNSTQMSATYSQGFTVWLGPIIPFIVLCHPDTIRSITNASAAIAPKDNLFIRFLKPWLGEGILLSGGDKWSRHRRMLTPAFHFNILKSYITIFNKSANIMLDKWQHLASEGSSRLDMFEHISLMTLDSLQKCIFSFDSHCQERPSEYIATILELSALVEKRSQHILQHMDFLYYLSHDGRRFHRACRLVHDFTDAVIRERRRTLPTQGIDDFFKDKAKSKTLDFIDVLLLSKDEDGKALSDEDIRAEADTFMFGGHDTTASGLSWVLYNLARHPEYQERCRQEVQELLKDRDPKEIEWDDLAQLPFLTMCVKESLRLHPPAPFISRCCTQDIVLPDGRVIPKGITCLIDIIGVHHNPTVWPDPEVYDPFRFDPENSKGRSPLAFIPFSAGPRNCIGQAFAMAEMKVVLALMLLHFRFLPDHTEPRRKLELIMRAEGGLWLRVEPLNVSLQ
# Outline: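 Recombinant enzyme with a fluorescent substrate, signal read at 0.5 h post-dose; activity loss analysed relative to acetonitrile. Compounds first run in duplicate at 10 uM, with follow-up concentration-response testing of actives.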
# [13] = biological target: human Mitogen-Activated Protein Kinase 1 (MAPK 1), MAPK1 (gene 5594) (UniProt P28482); experiment: NVS_ENZ_hMAPK1: NovaScreen (NVS) Enzymatic Assay for human Mitogen-Activated Protein Kinase 1 (MAPK 1) (AID 2283175)
# Sequence of human Mitogen-Activated Protein Kinase 1 (MAPK 1), MAPK1 (gene 5594) (P28482 whole entry, looked up): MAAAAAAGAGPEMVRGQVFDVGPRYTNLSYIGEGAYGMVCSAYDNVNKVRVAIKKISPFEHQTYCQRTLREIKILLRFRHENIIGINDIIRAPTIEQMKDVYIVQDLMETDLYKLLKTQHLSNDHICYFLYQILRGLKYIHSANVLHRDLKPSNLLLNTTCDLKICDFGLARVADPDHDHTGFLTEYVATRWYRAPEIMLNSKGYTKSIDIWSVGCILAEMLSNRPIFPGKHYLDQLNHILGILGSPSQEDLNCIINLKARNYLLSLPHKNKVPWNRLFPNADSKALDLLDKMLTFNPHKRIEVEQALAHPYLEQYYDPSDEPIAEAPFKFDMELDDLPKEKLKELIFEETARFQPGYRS
# Outline: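 Cell-free recombinant human MAPK1 enzymatic assay, fluorescence/electrophoretic mobility shift read at 1 h; loss of signal vs DMSO. Primary screen in duplicate at 25 uM; actives (e.g. ≥30% inhibition) run as concentration-response up to 50 uM.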
# [14] = biological target: Protein deacetylase HDAC6 (Homo sapiens) (UniProt Q9UBN7); experiment: NVS_ENZ_hHDAC6: NovaScreen (NVS) Enzymatic Assay for human Histone Deacetylase 6 (HDAC6) (AID 2283164)
# Outline: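 Concentration-response runs up to 50 uM followed a duplicate 25 uM single-point screen. Deacetylase activity of recombinant human HDAC6 read by fluorescence after 1 h, with mobility-shift separation of substrate and product; DMSO as baseline.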
# [15] = system: rat Monoamine Oxidase, MAO-A, Central (MAOAC), gene 29253; experiment: NVS_ENZ_rMAOAC: NovaScreen (NVS) Enzymatic Assay for rat Monoamine Oxidase, MAO-A, Central (MAOAC) (AID 2283243);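 also: potency refers to inhibition seen as signal drop below DMSO baseline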
# Outline: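 Lysate-based radiometric enzyme assay using rat brain tissue; 1.5 h treatment; 25 uM single-point duplicate screen, concentration-response follow-up; loss of signal versus DMSO.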
# [16] = biological target: human Fibroblast Growth Factor Receptor 1 (FGFR1), FGFR1 (gene 2260) (UniProt P11362); experiment: NVS_ENZ_hFGFR1: NovaScreen (NVS) Enzymatic Assay for human Fibroblast Growth Factor Receptor 1 (FGFR1) (AID 2283159)
# Sequence of human Fibroblast Growth Factor Receptor 1 (FGFR1), FGFR1 (gene 2260) (P11362 whole entry, looked up): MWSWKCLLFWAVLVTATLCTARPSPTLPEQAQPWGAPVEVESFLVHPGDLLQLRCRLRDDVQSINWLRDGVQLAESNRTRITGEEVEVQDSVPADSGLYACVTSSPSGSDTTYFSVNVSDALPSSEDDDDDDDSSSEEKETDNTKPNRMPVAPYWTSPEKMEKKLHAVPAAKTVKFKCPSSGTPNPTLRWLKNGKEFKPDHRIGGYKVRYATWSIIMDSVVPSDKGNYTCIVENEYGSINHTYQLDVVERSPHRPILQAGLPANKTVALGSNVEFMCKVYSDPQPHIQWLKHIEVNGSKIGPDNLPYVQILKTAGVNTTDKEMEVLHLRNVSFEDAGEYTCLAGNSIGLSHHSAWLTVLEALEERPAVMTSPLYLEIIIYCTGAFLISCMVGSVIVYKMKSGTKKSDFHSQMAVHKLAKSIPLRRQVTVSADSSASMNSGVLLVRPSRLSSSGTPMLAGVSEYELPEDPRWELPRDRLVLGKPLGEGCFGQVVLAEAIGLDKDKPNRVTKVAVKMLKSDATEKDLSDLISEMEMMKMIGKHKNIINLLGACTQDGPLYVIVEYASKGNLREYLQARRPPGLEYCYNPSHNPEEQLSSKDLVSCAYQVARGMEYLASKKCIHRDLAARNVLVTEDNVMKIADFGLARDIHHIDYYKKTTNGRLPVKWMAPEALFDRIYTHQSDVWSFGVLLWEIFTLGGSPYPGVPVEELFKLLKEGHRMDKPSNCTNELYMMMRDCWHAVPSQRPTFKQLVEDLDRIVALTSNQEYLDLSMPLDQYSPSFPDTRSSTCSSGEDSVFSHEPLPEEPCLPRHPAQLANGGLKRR
# Outline: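 Cell-free recombinant kinase with fluorescent substrate, product separated by electrophoretic mobility shift; read 1 hour after dosing, loss of signal relative to DMSO. Initial screen in duplicate at 25 uM, actives followed in concentration series.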
# [17] = biological target: human p21 Activated Kinase 4 (PAK4), PAK4 (gene 10298) (UniProt O96013); experiment: NVS_ENZ_hPAK4: NovaScreen (NVS) Enzymatic Assay for human p21 Activated Kinase 4 (PAK4) (AID 2283189)
# Outline: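 Extracted PAK4 enzyme activity read by fluorescence with mobility-shift separation 1 h after chemical addition. Duplicate single-concentration screen at 25 uM, DMSO as negative control.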
structure (smiles),measurement,setting,value
COc1cccc(-c2ccc(/C=C\CN3CCCCCC3)cc2Cl)c1,AC50,[1],22.6 µM (active)
same,AC50,[2],34.6 µM (active)
same,AC50,[3],27.7 µM (active)
same,AC50,[4],11.6 µM (active)
same,AC50,[5],22.6 µM (active)
same,AC50,[6],11.7 µM (active)
O=C1OC(c2ccc(O)cc2)(c2ccc(O)cc2)c2ccccc21,outcome,[1],inactive
COC(=O)c1ccccc1S(=O)(=O)NC(=O)Nc1nc(OC(F)F)cc(OC(F)F)n1,outcome,[7],inactive
same,outcome,[1],inactive
CNS(=O)(=O)c1cc(C(=O)N2CCC(CCN3C4CCC3CC(n3c(C)nc5ccccc53)C4)(c3cccc(F)c3)CC2)c(Cl)cc1F (centres undefined),outcome,[1],inactive
same,AC50,[2],36 µM (active)
same,outcome,[8],inactive
same,AC50,[9],16.7 µM (active)
same,outcome,[10],inactive
same,outcome,[11],inactive
same,outcome,[4],inactive
same,outcome,[5],inactive
CCN(C(=O)c1cc(C)cc(OC[C@H](C)Nc2ccncc2)c1)C(C)C,AC50,[1],6.7 µM (active)
CC(C)CCCCCCCOC(=O)CCCCC(=O)OCCCCCCCC(C)C,AC50,[1],7.43 µM (active)
CCc1nc(N)nc(N)c1-c1ccc(Cl)cc1,outcome,[1],inactive
CCOC(N)=O,outcome,[12],inactive
same,outcome,[2],inactive
same,outcome,[13],inactive
CC(=O)[C@H]1CC[C@H]2[C@@H]3CCC4=CC(=O)CC[C@]4(C)[C@H]3CC[C@]12C,outcome,[12],inactive
same,AC50,[1],4.82 µM (active)
same,outcome,[14],inactive
same,outcome,[15],inactive
CN(C)C(=O)NC1(c2ccccc2)CCN(CCC[C@]2(c3ccc(Cl)c(Cl)c3)CCCN(C(=O)c3ccccc3)C2)CC1,AC50,[1],5.13 µM (active)
same,outcome,[2],inactive
same,outcome,[8],inactive
same,outcome,[16],inactive
same,outcome,[13],inactive
same,outcome,[17],inactive
same,outcome,[4],inactive
